Compound activity deposited in PubChem BioAssay by National Center for Advancing Translational Sciences (NCATS).
A selection: hits, their analogues and other compounds. The true share with any hit is near 21%.
CHX counter – counter-screen hit for Shiga toxin inhibitors, cycloheximide. 300,000 tested, 12% active. max response, %. AID 2314. cell reporter, cycloheximide protein synthesis inhibition counterscreen; in the data active means max response mostly above about 13%, no sharp cut-off; inactive means mostly below about 14%; further: read at 38.3 µM for the half of the compounds with a filed dose; 0% is about no effect
Pf growth 96h – P. falciparum growth inhibition at 96 hour, primary screen for plastid delayed-death inhibitors. P. falciparum luciferase reporter growth, 96 h. Potency, µM (doses to about 28.7 µM), inactives show top-dose activity change, negative = inhibition, actives largely listed as inhibitors. 320,000 tested, 6.9% active. AID 504834; further: potency means the concentration at half of the fitted maximal effect; on the % scale 0 is the no-effect control and ±100 the full control effect
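Luminescence readout: decreased luciferase signal marks inhibited growth of reporter-expressing P. falciparum in infected red cells (2% hematocrit, 0.05% parasitemia final), exposed to compound two generations (96 h, 37 C, 5% CO2).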
Pf growth 48h – P. falciparum growth inhibition at 48 hours (one generation). P. falciparum luciferase growth in erythrocytes, 48 h. Potency, µM (series often up to 28.7 µM), without a hit: top-dose activity change, negative = inhibition, most hits filed as inhibitors. 310,000 tested, 5.9% active; further: potency means the concentration at half of the fitted maximal effect; on the % scale 0 is the no-effect control and ±100 the full control effect
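Luminescence readout; reporter = integrated firefly luciferase in P. falciparum. RBC culture at 2% hematocrit, 0.1% parasitemia final, 37 C/5% CO2; decreased signal taken as growth inhibition.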
AMA1 RON2 block – inhibitors of Plasmodium falciparum AMA1-RON2 interaction; AlphaScreen AMA1-biotinylated RON2 peptide binding; Potency, µM (highest dose often 58.2 µM), without a hit: top-dose activity change, negative = inhibition, hits mostly inhibitors; 360,000 tested, 0.2% active; AID 720542;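 further: potency means the concentration at half of the fitted maximal effect; 0% = vehicle wells and -100% = peptide control; nearly all actives have a fitted effect of over 45% in size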
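AMA1 (3D7) with his tag at 25 nM final met compounds first, then biotinylated RON2 peptide at 25 nM; detection used donor plus acceptor beads, 10 µg/mL apiece, read by AlphaScreen after 30 min at room temperature.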
Shiga inhibitor – Shiga toxin inhibition; Vero cells, Shiga toxin protein synthesis inhibition reporter; inhibition, % at 38.7 µM; AID 2315; 290,000 tested, 9.2% active; in the data active means inhibition mostly above about 28%, no sharp cut-off; inactive means mostly below about 43%; further: 0% is about no effect
HCV inhibitor – blocks hepatitis C virus. AID 651820. Potency, µM (top dose mostly 41.8 µM), without a hit: at the top dose activity change, negative = inhibition, actives largely listed as inhibitors. 340,000 tested, 3.4% active. Huh7.5.1 HCVcc-Cre infection, luciferase reporter, 44 h; further: potency means the concentration at half of the fitted maximal effect; on the % scale 0 is the no-effect control and ±100 the full control effect
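After 44 h co-culture of compound, cells and HCVcc-Cre (~0.5 moi), substrate is added for 15 min at room temperature and luciferase measured over 15 sec. Cells were seeded at 1,000/well and pre-cultured 4 h.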
* = called active by the depositor; i = inactive; ? = inconclusive; · = not tested or not shown; [ ] = another dose, or the depositor's remark. Unless noted, the call rests on the fitted dose curve; in most records, active means well fitted curve in the direction sought with a large enough effect; inconclusive means small, poorly fitted or top-dose-only effect, or another doubt; inactive means no such curve, though single readings can be large; an effect the other way counts as inactive or inconclusive.

SMILES | CHX counter | Pf growth 96h | Pf growth 48h | AMA1 RON2 block | Shiga inhibitor | HCV inhibitor
CC1CC(C)CN(C(=O)C(Cc2ccccc2)NC(=O)c2ccccc2)C1 (centres undefined) | · | ? | ? | 12.8% | · | -5.4%
O=C(OCc1cn([C@@H]2CN(Cc3cccs3)[C@@H](c3ccc(Cl)cc3)C[C@H]2O)nn1)c1ccccc1 | · | · | · | -8.2% | · | ·
CCN(CC(=O)Nc1c(F)cccc1F)C(=O)c1cccnc1Sc1ccccc1 | · | 38.6% | 20.9% | -12.1% | · | ?
O=C(NC1CCCC1)c1cc(-c2cccs2)on1 | 56.9* | 50.8% | 260.2% | 0.8% | 181.8* | -5.6%
COC(=O)c1ccccc1C(=O)c1c(C)cc(C)cc1C | · | · | · | -11.5% | · | ·
CCn1c(CSc2ncccn2)nnc1SCC(=O)N1CCc2ccccc21 | -1.8 | 4.65µM* | ? | 2.3% | -2.6 | -13.4%
CCOCCCN1CN(S(=O)(=O)c2ccc(Cl)cc2)c2nc3ccccc3nc21 | -1.7 | ? | -10.6% | 1.9% | 7.8 | 5.9%
O=C(COc1ccccc1Cl)Nc1ccc(CN2CCOCC2)cc1 | 20.6* | 50.5% | -0.4% | 5.0% | 7.6 | 12.6µM*
COC(=O)NCC(C)OC(=O)Nc1cccc(Cl)c1 (centres undefined) | 10.7* | ? | 28.4% | 16.7% | 20.5 | 4.1%
CCOCCCNc1ncnc2c1nc1n2CCCC1 | 1.8 | ? | 40.2% | 7.2% | -7.1 | 5.8%
CN(C)P(=O)(Nc1cccc2ccccc12)Nc1cccc2ccccc12 | · | ? | 4.65µM* | -13.1% | · | 8.1%
COC(=O)c1sccc1N/N=C/c1cccc(OC)c1O | 19.4* | 85.3% | 281.1% | 10.8% | 50.3 | -2.4%
N#Cc1ccc(C2CC(OCCF)=CC(=O)O2)cc1 (centres undefined) | · | · | · | -13.1% | · | ·
COc1ccc(CN2CCC(=O)N([C@H](CO)Cc3ccccc3)CC2)cc1OC | 1.4 | 2.4% | ? | 2.4% | -0.4 | 10.0%
CNC(=O)c1cc2cc(OC)ccc2oc1=O | -1.9 | -15.1% | · | 1.4% | -8.3 | 14.7%
Cc1nc(NCCc2ccc(O)cc2)c2nnn(Cc3ccccc3)c2n1 | -1.8 | ? | -4.3% | 15.3% | 1.3 | ?
CCOC(=O)Cc1csc(NS(=O)(=O)c2ccc(OC)cc2)n1 | -2.6 | -43.7%[5.75 µM] | 6.3% | -11.9% | 2.6 | 22.4%
O=C(N/N=C/c1cccc(Cl)c1)c1c(O)c2c([nH]c1=O)CCCC2 | 18.2* | 162.0% | 175.9% | 0.0% | 46.5 | -25.0%
CC1CC(C)CN(C(=O)/C(=C\c2ccccc2)c2ccccc2)C1 (centres undefined) | 8.3 | 93.2% | 1.85µM* | -7.8% | -7.0 | 25.2%
O=C(CC1CC2CCC1C2)NCc1cccs1 (centres undefined) | 15.5* | 18.2% | 26.2% | -5.0% | 51.9 | 3.7%
FC(F)(F)c1cccc(NC(=S)NNC(=S)Nc2ccc(Cl)cc2)c1 | 2.9 | 11.7µM* | ? | · | 24.5 | ·
CCN(C(=O)Cn1ccc(C(F)(F)F)n1)c1c(N)n(Cc2ccccc2)c(=O)[nH]c1=O | · | -21.7% | -6.3% | 2.8% | · | 14.0%
COc1ccc(C(=O)Nc2ccccc2Cc2ccccc2)c(OC)c1 | 1.6 | ? | ? | -15.5% | -11.5 | 10µM*
O=c1cc(-c2ccsc2)oc2cc(-c3ccc4c(c3)OCO4)ccc12 | · | · | · | -9.8% | · | 3.7%
Cc1ccc(S(=O)(=O)Nc2ccc3c(c2)C(=O)NC3=O)cc1[N+](=O)[O-] | -1.4 | -24.3% | 10.7% | -15.7% | 17.9 | 14.0%
SMILES | CHX counter | Pf growth 96h | Pf growth 48h | AMA1 RON2 block | Shiga inhibitor | HCV inhibitor
CC(C)c1oc(=O)cc2c1[C@@H](O)[C@H]1OC(=O)[C@@]3(C)CC[C@@H](O)[C@@]2(C)C13 (some centres undefined) | -4.0 | 2.62µM* | 2.94µM* | 5.8% | -29.2 | ?
CCC(=O)[C@@]1(C)[C@H](C)C[C@@H]2[C@@H]3CCC4=CC(=O)C=C[C@@]4(C)[C@H]3[C@H](O)C[C@]21C | · | 2.56µM* | 2.56µM* | · | · | ·
O=C1OC(Cc2ccccn2)C(O)=C1C1=NCCCN1 (centres undefined) | 27.6* | 133.0% | 74.1% | -5.4% | 80.8* | 4.2%
CCOc1cc(/C=N/Nc2cc(C)nc(-n3nc(C)cc3C)n2)ccc1O | -0.8 | 1.65µM* | 0.37µM* | 84.0% | 0.9 | ?
O=C1CCN(C(=O)Cc2ccccc2)c2ccccc21 | · | · | · | 11.4% | · | ·
Cc1ccccc1C(=O)Nc1cc(S(=O)(=O)N2CCCCC2)ccc1N1CCN(C)CC1 | 1.3 | 9.28µM* | ? | 16.0% | -8.5 | -17.1%
COc1cccc(N=Nc2c(=O)[nH]n3c(=O)c4c([nH]c23)CCC4)c1 | 0.4 | -29.5% | -2.5% | 50.5% | 17.9 | 31.9%
O=C(CCCN1Cc2ccccc2C1)c1ccc(F)cc1 | 22.0 | 5.22µM* | 19.9% | 9.8% | -5.5 | 1.9%
C=CCn1c(=O)c2ccccc2n2c(SCC(=O)Nc3sc(C)c(CC)c3C(=O)OCC)nnc12 | -2.1 | 11.7% | 12.2% | -4.4% | -6.8 | ?
Cc1c(-c2nc(-c3ccc(C(C)(C)C)cc3)no2)n(C)oc1=O | 60.3* | -70.5% | -72.6% | -0.3% | 161.3* | 2.5%
COc1cccc(NC(=O)CSc2nnc(-c3ccc(C)cc3)o2)c1 | 27.8* | ? | · | -0.3% | 45.2* | -8.3%
Cc1ccc(C)c(-n2ccnc2SCC(=O)c2c(N)n(C3CC3)c(=O)[nH]c2=O)c1 | · | ? | -26.7% | 0.0% | · | 13.3%
COc1ccc(C(=O)Nn2c(SCC(=O)c3ccccc3)nc3ccccc3c2=O)cc1 | 38.4* | i | -24.7% | -9.9% | 98.9 | ?
O=C(Cc1nc2ccccc2[nH]c1=O)c1ccccc1 | 51.1* | 320.0% | 262.1% | 1.3% | 68.9* | -23.0%
CCCOc1cccc(C(=O)N/N=C/c2coc3ccccc3c2=O)c1 | 12.1 | 13.1µM* | 22.3% | 138.2% | -4.6 | 8.1%
[O-]C1=N[N+](=C(c2ccccc2)c2ccccc2)C1 | · | · | · | 22.3% | · | 19.1%
COc1cccc(OC)c1C(=O)Nc1cccc(NC(=O)c2cccs2)c1 | -1.3 | ? | 7.1% | -0.9% | 2.3 | -22.7%
CCCC(=O)O[C@]1(C(=O)CCl)[C@H](C)C[C@@H]2[C@H]3CCC4=CC(=O)C=C[C@]4(C)[C@@]3(F)C(=O)C[C@@]21C | · | 1.9µM* | ? | · | · | ·
O=C1NC(=O)N(CCc2ccc(F)cc2)C(=O)/C1=C\C=C\c1ccccc1 | 20.8* | ? | 28.8% | -7.3% | 26.6 | 3.98µM*
COc1ccc(C(=O)Nc2ccc([N+](=O)[O-])cn2)cc1OC | 16.1 | 13.6% | 36.8% | 15.9% | -26.4 | 2.5%
FC(F)(F)c1cccc(NC(=S)NCc2ccc(Cl)cc2)c1 | -1.6 | -18.2%[5.75 µM] | ? | 8.1% | 10.9 | ?
C=CCNc1oc(-c2cccs2)nc1S(=O)(=O)c1ccccc1 | 9.0 | 66.0%[1.15 µM] | -10.1% | 8.9% | -9.5 | -11.8%
O=C(Nc1cccc(Cl)c1)Nc1ccnc(-c2cccnc2)n1 | 11.8 | -18.8% | 10.4µM* | -6.0% | -3.1 | ?
Cc1ccc(NC(=O)Nc2cccnc2)cc1Cl | 37.5* | ? | ? | 7.3% | 62.6* | ?
COc1ccccc1C1CC(c2ccc(NS(C)(=O)=O)cc2)=NN1C(=O)c1ccccc1 (centres undefined) | 8.2 | ? | 2.08µM* | -1.4% | 9.4 | 14.6%
